Source: PubChem BioAssay (NCI)
Compounds without any hit were thinned out: in the full panel of roughly 83,000, 20% have a hit.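 Compound tested at a single concentration for 48 hours in 96-well plates; a percent growth value below 10 was scored as active.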 Activity calls are given as the source filed them.

Experiments:
Experiment in all cases: NCI-60 one-dose screen, 48 h (100 = growth as untreated, 0 = no growth, -100 = all killed)
Settings in all cases: 10 µM unless noted
NCI-H23 lung = system: NCI-H23 lung
NCI-H226 lung = system: NCI-H226 lung
NCI-H322M lung = system: NCI-H322M lung
HOP-62 NSCLC = system: HOP-62 NSCLC
NCI-H460 lung = system: NCI-H460 lung
786-0 renal = system: 786-0 renal
MDA-MB-231 breast = system: MDA-MB-231 breast
SF-268 CNS = system: SF-268 CNS
SF-539 CNS = system: SF-539 CNS
U251 CNS = system: U251 CNS
UACC-62 melanoma = system: UACC-62 melanoma
SK-MEL-28 melanoma = system: SK-MEL-28 melanoma
SN12C renal = system: SN12C renal
UO-31 renal = system: UO-31 renal
OVCAR-8 ovarian = system: OVCAR-8 ovarian
OVCAR-3 ovarian = system: OVCAR-3 ovarian
MDA-MB-435 melanoma = system: MDA-MB-435 melanoma
SW-620 colon = system: SW-620 colon
MCF7 breast = system: MCF7 breast
KM12 colon = system: KM12 colon

Measured: growth

Cc1cc([N+](=O)[O-])c(Cl)cc1NS(=O)(=O)c1ccccc1
inactive: NCI-H23 lung 76.5% | NCI-H226 lung 64.7% | NCI-H322M lung 85.4% | HOP-62 NSCLC 90% | NCI-H460 lung 73.2% | 786-0 renal 60.1% | MDA-MB-231 breast 108% | SF-268 CNS 90.3% | SF-539 CNS 60.6% | U251 CNS 80.9% | UACC-62 melanoma 37.1% | SK-MEL-28 melanoma 76% | SN12C renal 78.1% | UO-31 renal 63.8% | OVCAR-8 ovarian 78.1% | OVCAR-3 ovarian 71.7% | MDA-MB-435 melanoma 58.4% | SW-620 colon 93.9% | MCF7 breast 73.9% | KM12 colon 80.8%

C[C@]12CC[C@@H]3C4=C(CC[C@H]3[C@@H]1CC[C@@H]2O)CC(=O)CC4
inactive: NCI-H23 lung 98.3% | NCI-H226 lung 94% | NCI-H322M lung 109% | HOP-62 NSCLC 103% | NCI-H460 lung 105% | 786-0 renal 106% | MDA-MB-231 breast 103% | SF-268 CNS 99.7% | SF-539 CNS 103% | U251 CNS 96.8% | UACC-62 melanoma 83.3% | SK-MEL-28 melanoma 107% | SN12C renal 99.5% | UO-31 renal 92% | OVCAR-8 ovarian 101% | OVCAR-3 ovarian 113% | MDA-MB-435 melanoma 103% | SW-620 colon 102% | MCF7 breast 118% | KM12 colon 107%

CC(=O)Oc1ccc(Cl)cc1
inactive: NCI-H23 lung 94.2% | NCI-H226 lung 91.3% | NCI-H322M lung 106% | HOP-62 NSCLC 87.8% | NCI-H460 lung 101% | 786-0 renal 99.5% | MDA-MB-231 breast 95.8% | SF-268 CNS 83.6% | SF-539 CNS 89.1% | U251 CNS 97.8% | UACC-62 melanoma 91.9% | SK-MEL-28 melanoma 89.5% | SN12C renal 94.6% | UO-31 renal 59% | OVCAR-8 ovarian 101% | OVCAR-3 ovarian 63.7% | MDA-MB-435 melanoma 101% | SW-620 colon 89.9% | MCF7 breast 87.4% | KM12 colon 86.3%

O=C(O)c1[nH]c(=O)[nH]c(=O)c1F
inactive: NCI-H23 lung 93% | NCI-H226 lung 86.2% | NCI-H322M lung 92.5% | HOP-62 NSCLC 124% | NCI-H460 lung 47.9% | 786-0 renal 105% | MDA-MB-231 breast 108% | SF-268 CNS 86.7% | SF-539 CNS 82.5% | U251 CNS 87.2% | UACC-62 melanoma 79.6% | SK-MEL-28 melanoma 94.7% | SN12C renal 96.3% | UO-31 renal 65.9% | OVCAR-8 ovarian 81.7% | OVCAR-3 ovarian 106% | MDA-MB-435 melanoma 74.7% | SW-620 colon 72.7% | MCF7 breast 109% | KM12 colon 69.3%

N#Cc1ncc(/N=C/c2ccc(N(CCCl)CCCl)cc2)s1
inactive: NCI-H23 lung 58.2% | NCI-H322M lung 121% | HOP-62 NSCLC 96.1% | NCI-H460 lung 22.7% | 786-0 renal 29% | MDA-MB-231 breast 94.5% | SF-268 CNS 65.5% | SF-539 CNS 40.7% | U251 CNS 80.5% | UACC-62 melanoma 32% | SK-MEL-28 melanoma 102% | SN12C renal 55.9% | UO-31 renal 34.8% | OVCAR-8 ovarian 78.3% | OVCAR-3 ovarian 78.5% | MDA-MB-435 melanoma 87.8% | SW-620 colon 79.4% | MCF7 breast 48.7% | KM12 colon 95.3%
active: NCI-H226 lung -19.1%

CN(C)P1(N(C)C)=NP(N(C)C)(N(C)C)=NP(N(C)C)(N(C)C)=N1
inactive: NCI-H23 lung 106% | NCI-H226 lung 99.5% | NCI-H322M lung 98.8% | HOP-62 NSCLC 99% | NCI-H460 lung 107% | 786-0 renal 101% | MDA-MB-231 breast 107% | SF-268 CNS 105% | SF-539 CNS 104% | U251 CNS 97.9% | UACC-62 melanoma 103% | SK-MEL-28 melanoma 107% | SN12C renal 107% | UO-31 renal 83.1% | OVCAR-8 ovarian 96.1% | OVCAR-3 ovarian 106% | MDA-MB-435 melanoma 109% | SW-620 colon 103% | MCF7 breast 95.4% | KM12 colon 104%

CCOC(=O)/C=C(\C)Nc1ccc(N/C(C)=C/C(=O)OCC)c2c1Oc1ccccc1O2
inactive: NCI-H23 lung 89.7% | NCI-H226 lung 93.2% | NCI-H322M lung 110% | HOP-62 NSCLC 117% | NCI-H460 lung 122% | 786-0 renal 88.2% | MDA-MB-231 breast 79% | SF-268 CNS 107% | SF-539 CNS 105% | U251 CNS 99.2% | UACC-62 melanoma 92.3% | SK-MEL-28 melanoma 114% | SN12C renal 96.8% | OVCAR-8 ovarian 96.7% | OVCAR-3 ovarian 92.6% | MDA-MB-435 melanoma 101% | SW-620 colon 99.4% | MCF7 breast 93.7% | KM12 colon 97.6%

CCN(CC)CCOc1c(C(C)C)cccc1C(C)C
inactive: NCI-H23 lung 104% | NCI-H226 lung 111% | NCI-H322M lung 88.3% | HOP-62 NSCLC 96.7% | NCI-H460 lung 112% | 786-0 renal 99.6% | MDA-MB-231 breast 109% | SF-268 CNS 107% | SF-539 CNS 116% | U251 CNS 98.6% | UACC-62 melanoma 99.5% | SK-MEL-28 melanoma 92.1% | SN12C renal 105% | UO-31 renal 94.4% | OVCAR-8 ovarian 100% | OVCAR-3 ovarian 107% | MDA-MB-435 melanoma 114% | SW-620 colon 106% | MCF7 breast 94.2% | KM12 colon 99.3%
